# Counter-ions that a name gives are not always drawn. Over roughly 2,800 compounds, “cell viability relative to vehicle” has its median near 0.98; the lowest 2% begin near 0.45. This excerpt belongs to a sample that is enriched for the lowest values.
# System: NCI-H2228 alectinib-DTP
# Assay: cell viability relative to vehicle (fraction of vehicle); NCI-H2228 is an ALK-positive lung cancer line and DTP means drug-tolerant persister; higher = less growth inhibition
# Conditions: 100 nM; treatment time 6 days
# Outline: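 The 3114-agent TargetMol anti-cancer compound library was tested at 100 nM for 6 days on parental NCI-H2228 cells and on persister cells derived with 1000 nM of a targeted drug for 13 days. ATP readout by the CellTiter-Glo 3D Cell Viability Assay gave cell viability relative to DMSO vehicle-treated cells.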
row,Structure (SMILES),cell viability
1,CC(C)=CCC[C@](C)(O[C@@H]1O[C@H](CO)[C@@H](O)[C@H](O)[C@H]1O)[C@H]1CC[C@]2(C)[C@@H]1[C@H](O)C[C@@H]1[C@@]3(C)CC[C@H](O)C(C)(C)[C@@H]3[C@@H](O[C@@H]3O[C@H](CO)[C@@H](O)[C@H](O)[C@H]3O[C@@H]3O[C@@H](C)[C@H](O)[C@@H](O)[C@H]3O)C[C@]12C [Ginsenoside Re],0.852
2,C[C@H]1CNC(=O)c2cnn3ccc(nc23)N[C@H](C)c2cc(F)ccc2O1,0.904
3,NC(=O)c1nc(-c2c(F)cccc2Cl)oc1Nc1ccc(C(=O)N2CCOCC2)cc1,0.929
4,C=C(C)[C@@H]1CC[C@]2(C(=O)O)CC[C@]3(C)[C@H](CC[C@@H]4[C@@]5(C)CCC(=O)C(C)(C)[C@@H]5CC[C@]43C)[C@@H]12 [Betulonic acid],1.08
5,O=C(Nc1ccc(C(O)(C(F)(F)F)C(F)(F)F)cc1)c1ccc(C(F)(F)F)cc1,0.963
6,Clc1ccc(NN=C(c2ccccc2)c2ccccn2)nc1,0.74
7,CN(C)C(=S)NN=C(c1ccccn1)c1ccccn1,0.45
8,NNC(=O)c1ccccn1 [2-Picolinyl hydrazide],1.02
9,CC1=C(C(=O)Nc2ccc3[nH]ncc3c2)C(c2ccc(F)cc2)NC(=O)N1 (stereo not given),1.09
10,CN1CCN(c2ccc(-c3ccncc3-c3cc(F)c(O)c(F)c3)cc2)CC1,1.11
11,CCc1cnn2c(NCc3ccc[n+]([O-])c3)cc(N3CCCC[C@H]3CCO)nc12 [Dinaciclib],0.17
12,COc1ccc(CNc2nc(N3CCC[C@H]3CO)ncc2C(=O)NCc2ncccn2)cc1Cl [Avanafil],0.984
13,COc1cc2c3cc1Oc1c(OC)c(OC)cc4c1[C@@H](Cc1ccc(O)c(c1)Oc1ccc(cc1)C[C@@H]3N(C)CC2)N(C)CC4 [Berbamine],1.09
14,CC(=O)Oc1cc(C)c(OC(C)=O)c2ccccc12 [Menadiol Diacetate],1.11
15,COc1ccc(/C(C#N)=C/c2ccc(N3CCC(O)CC3)s2)cc1OC,0.953
16,CN(C)C/C=C/C(=O)Nc1ccc(C(=O)N2CCC[C@@H](Nc3ncc(Cl)c(-c4c[nH]c5ccccc45)n3)C2)cc1,0.437
17,CN(C)C/C=C/C(=O)Nc1ccc(C(=O)Nc2cccc(Nc3ncc(Cl)c(-c4c[nH]c5ccccc45)n3)c2)cc1,0.346
18,CCOc1cc2ncc(C#N)c(Nc3ccc(F)c(Cl)c3)c2cc1NC(=O)/C=C/CN(C)C [Pelitinib],0.507
19,COc1cc(N2CCC(N3CCN(C)CC3)CC2)ccc1Nc1ncc(Cl)c(-c2c[nH]c3ccccc23)n1,0.893
20,Cc1cc(NC(=O)c2cccc(NC(=O)/C=C/CN(C)C)c2)ccc1Nc1nccc(-c2cccnc2)n1,0.841
21,Cc1cc(C(=O)Nc2nc3cccc(Cl)c3n2[C@@H]2CCCCN(C(=O)/C=C/CN(C)C)C2)ccn1 [Nazartinib],0.907
22,COc1ccc(C(c2c[nH]c3ccccc23)c2c[nH]c3ccccc23)cc1,1.04
23,CC1(C)CC[C@]2(C(=O)O)CC[C@]3(C)C(=CC[C@@H]4[C@@]5(C)C[C@@H](O)[C@H](O)C(C)(C)[C@@H]5CC[C@]43C)[C@@H]2C1 [Maslinic acid],0.962
24,CC(=O)c1ccc(NC2=C(Cl)C(=O)c3ccccc3C2=O)cc1,0.908
25,COC(=O)c1cc(O)c(O)c(O)c1 [Methyl gallate],1.07

row,Structure (SMILES),cell viability
1,OC1CCC(Oc2cccc3cnc(Nc4ccc5nc[nH]c5c4)nc23)CC1 (stereo not given),1.02
2,Cc1nn(C)cc1-c1nc2c(N3CCN(Cc4ccc(Cl)cc4)CC3)c(Cl)cnc2[nH]1,0.998
3,CCCCC/C=C\C/C=C\CCCCCCCC(=O)O [Linoleic acid],0.87
4,Cc1c(C)c(NCC(=O)N(C)C2CCN(Cc3ccc(C(N)=O)cc3)CC2)c(C)c(C)c1N,0.837
5,O=C(Nc1ccc(CN2CCOCC2)cc1)c1ccc(-c2cccc(Cl)c2)o1,0.816
6,CCNC(=O)c1noc(-c2cc(C(C)C)c(O)cc2O)c1-c1ccc(CN2CCOCC2)cc1 [Luminespib],0.48
7,COCCN1CCN(Cc2ccc(-c3n[nH]c4c3C(=O)c3c(NC(=O)NN5CCOCC5)cccc3-4)cc2)CC1,0.3
8,CONC(=O)Nc1ccc(-c2sc3c(c2CN(C)C)c(=O)n(-c2ccc(OC)nn2)c(=O)n3Cc2c(F)cccc2F)cc1 [Relugolix],1.12
9,COc1ccc(S(=O)(=O)/N=C2\C=CC=C\C2=C/C=C2C=CN(O)C=C2)cc1,0.935
10,COC(=O)c1c2c(c3ccccc3c1O)OC(C)(C)C=C2 [Mollugin],1.05
11,Cc1c(O)c(C)c2c(c1O)C(=O)C[C@@H](c1ccc(O)cc1)O2 [Farrerol],0.874
12,Cc1cc(Nc2cc(N3CCN(C)CC3)nc(Sc3ccc(NC(=O)C4CC4)cc3)n2)n[nH]1 [Tozasertib],0.762
13,CN1CCN(CCCNc2ncc(Cl)c(-c3cc4c(C(=O)NC5CC5)cccc4s3)n2)CC1,0.958
14,Cc1nc(Nc2ncc(C(=O)Nc3c(C)cccc3Cl)s2)cc(N2CCN(CCO)CC2)n1 [Dasatinib monohydrate],0.489
15,Cc1nc(Nc2ncc(C(=O)Nc3c(C)cccc3Cl)s2)cc(N2CCN(CCO)CC2)n1 [Dasatinib],0.348
16,Cc1nn2c([nH]c(=O)c3cccnc32)c1C#N,1.02
17,O=C(NOCCO)c1cc(CN2OCCCC2=O)c(F)c(F)c1Nc1ccc(I)cc1F,0.84
18,CC(C)n1nc(-c2cc3cc(O)ccc3[nH]2)c2c(N)ncnc21 [Torkinib],0.733
19,CC(C)n1nc(-c2ccc3oc(N)nc3c2)c2c(N)ncnc21,0.37
20,CC(C)Oc1ccc(-c2nn([C@@H](C)c3oc4ccc(F)cc4c(=O)c3-c3cccc(F)c3)c3ncnc(N)c23)cc1F,0.937
21,Nc1ccc(-c2cnc(N)c(-c3ccc(Cl)cc3)c2)cn1,1.07
22,Oc1cc(-c2nc(-c3ccccc3)[nH]c2-c2ccncc2)ccc1Cl,1.22
23,CC(C)CN(CC(=O)N1CCN(CC(OCc2ccc3ccccc3c2)c2ccc(Cl)cc2Cl)CC1)CC(C)C (stereo not given),1.12
24,CC(=O)O[C@H]1CC(=O)OC(C)(C)[C@@H]2CC(=O)[C@]3(C)[C@H](CC[C@@]4(C)[C@@H](c5ccoc5)OC(=O)[C@H]5O[C@]543)[C@@]12C [Nomilin],1.15
25,CC(=O)O[C@@H]1C[C@H](O)[C@@]23CO[C@@H](O)[C@]1(C)[C@@H]2C[C@@H](O)[C@]1(C)[C@@H]3C(=O)[C@H](OC(C)=O)[C@@]2(C)[C@H](c3ccoc3)C[C@H]3O[C@]321 [Toosendanin],0.408

row,Structure (SMILES),cell viability
1,C[C@H](O)[C@@H](O)[C@@H](O)[C@H](O)C=O [L-(-)-Fucose],1.09
2,O=C(O)c1ccc(S(=O)(=O)N(Cc2ccc(OC(F)(F)F)cc2)c2ncc(C(F)(F)F)cc2Cl)cc1,0.969
3,O=C(Nc1ccc2[nH]nc(-c3ccncc3)c2c1)[C@@H]1CCN(CC(=O)N2CCN(c3ccc(-c4ncccn4)cc3)CC2)C1,0.831
4,COc1ccccc1C(=O)Nc1cc2c(cc1N1CCCCC1)n(C)c(=O)n2C,0.977
5,CC(=O)O[C@H](CC=C(C)C)C1=CC(=O)c2c(O)ccc(O)c2C1=O [Acetyl shikonin],1.05
6,Cc1nc(Nc2ccc(F)cc2)nc(N2CCc3ccccc3C2C)c1C (stereo not given) [Revaprazan hydrochloride],0.852
7,Cc1cc(C(=O)Nc2cccc(C(=O)Nc3cccc(C(F)(F)F)c3)c2)on1,1.1
8,Cc1cc(Nc2ncc3c(n2)N(C)C(=O)N(c2cc(NC(=O)c4cccc(C(F)(F)F)c4)ccc2C)C3)n(C)n1 [Pluripotin],0.301
9,Cc1ccc(C(=O)Nc2cccc(C(F)(F)F)c2)cc1Nc1nc(-c2cccnc2)nc2c1cnn2C,0.974
10,COc1cc2nccc(Oc3ccc(NC(=O)c4cn(C(C)C)c(=O)n(-c5ccc(F)cc5)c4=O)cc3F)c2cc1OC,0.893
11,COC1(c2sc3c(N4CCOCC4)nc(-c4cnc(N)nc4)nc3c2C)COC1,0.496
12,Cc1c(CN2CCN(S(C)(=O)=O)CC2)sc2c(N3CCOCC3)nc(-c3cnc(N)nc3)nc12,0.514
13,Cc1c(CN2CCN(C(=O)[C@H](C)O)CC2)sc2c(N3CCOCC3)nc(-c3cnc(N)nc3)nc12 [Apitolisib],0.434
14,CONC(=O)c1ccccc1Nc1cc(Nc2cc(C)nn2C(C)C)ncc1Cl,0.889
15,CC(C)n1c(=O)n(C)c2cnc3cc(F)c(-c4ccc(OCCCN5CCCCC5)nc4)cc3c21,0.883
16,CCC(=O)N1CCN(c2ccc(-n3c(=O)ccc4cnc5ccc(-c6cnc7ccccc7c6)cc5c43)cc2C(F)(F)F)CC1 [Torin 1],0.437
17,CCC(=O)N1CC[C@H](Nc2ncnc3c2CN(c2cnc(OC)c(C(F)(F)F)c2)CC3)C1 [Leniolisib],0.904
18,Nc1ccc(-c2ccc3ncc4ccc(=O)n(-c5cccc(C(F)(F)F)c5)c4c3c2)cn1 [Torin 2],0.414
19,COc1ccc(-c2ccc3ncc4c(c3c2)n(-c2ccc(N3CCNCC3)c(C(F)(F)F)c2)c(=O)n4C)cn1,0.373
20,CN(C)CCCOc1ccc(-c2ccc3ncc4c(c3c2)n(C2CCOCC2)c(=O)n4C)cn1,0.878
21,Cn1cc(C2=C(c3cccc(N)c3)C(=O)NC2=O)c2ccccc21,0.932
22,Cc1nc2cccc(N)c2c(=O)n1C1CCC(=O)NC1=O (stereo not given) [Avadomide],0.982
23,O=C([O-])CN(CCN(CC(=O)[O-])CC(=O)O)CC(=O)[O-].[Na+].[Na+].[Na+] [Edetate Trisodium],1.15
24,O=C(NO)c1cnc(NC2(c3ccccc3)CC2)nc1,1.01
25,C=CC(=O)Nc1cccc(Oc2nc(Nc3ccc(N4CCN(C)CC4)c(F)c3)nc3[nH]ccc23)c1 [Avitinib],0.747
